Experimental data reported in the supplement of paper PMC13380429.

Tested on: Vero E6 infected with SARS-CoV-2
Assay: inhibition of SARS-CoV-2 cytopathic effect; higher = more antiviral protection, active = above 15
Details: 48 h

Measured: inhibition of SARS-CoV-2 cytopathic effect

CC1=C(/C=C/C(=C/C=C/C(C)=C/C(=O)O)c2ccc(C)cc2)C(C)(C)CCC1
inactive: 1 nM 0.94% | 8.33 nM 2.92% | 100 nM 1% | 833.33 nM 1.71% | 10000 nM 6.23%

O=C1NC(O)CCN1[C@@H]1O[C@H](CO)[C@@H](O)[C@H]1O (stereo not given in full) [tetrahydrouridine]
inactive: 1 nM 2.54% | 8.33 nM 1.19% | 100 nM 0.47% | 833.33 nM -0.67% | 10000 nM -0.83%

CCN(CC)C(C)C(=O)c1ccccc1 (stereo not given) [amfepramone]
inactive: 1 nM -1.18% | 8.33 nM 1.39% | 100 nM -1.99% | 833.33 nM 1.34% | 10000 nM -0.09%

Nc1ccc(S(=O)(=O)c2ccc(N)cc2)cc1 [dapsone]
inactive: 1 nM -2.51% | 8.33 nM 2.16% | 100 nM 0.46% | 833.33 nM 11.1% | 10000 nM 1.03%

COc1ccc(CCN2CCN(CCCc3ccccc3)CC2)cc1OC [cutamesine]
inactive: 1 nM 1.71% | 8.33 nM 0.69% | 100 nM 3.33% | 833.33 nM 2.23% | 10000 nM -5.76%

CC(C)(C)NCC(O)CSc1nc(-c2ccc(C(N)=O)s2)cs1 (stereo not given) [arotinolol]
inactive: 1 nM -12.3% | 8.33 nM -9.63% | 100 nM -11% | 833.33 nM -9.7% | 10000 nM -6.09%

O=C1CCCCCCCCCCCCCCO1 [oxacyclohexadecan-2-one]
inactive: 1 nM -0.21% | 8.33 nM 0.27% | 100 nM 0.06% | 833.33 nM 1.81% | 10000 nM -1.21%
